# Experimental data reported in PubChem BioAssay (Tox21).
# Records with an inconclusive call do not appear. Entries that show only a call come without a potency. The source made the active and inactive calls. Calls come from the whole dose curve; as a rule, active = well fitted activation curve with a large enough effect in the repeat runs; inconclusive = weak or mixed curves; inactive = no such curve, though single readings can be large or run the other way.
# Test: qHTS assay for small molecules that induce genotoxicity in human embryonic kidney cells expressing luciferase-tagged ATAD5 (AID 651632); note: nearly all actives have a fitted effect of over 15% in size
# Details: HEK293T ATAD5-luciferase induction, 16 h; series mostly up to 83.3 µM
# Text: U.S. Tox21 Program National Center for Advancing Translational Sciences [NCATS] NIH Chemical Genomics Center [NCGC] U.S. Environmental Protection Agency [EPA] National Institutes of Environmental Health Sciences [NIEHS] National Toxicology Program [NTP] U.S. Food and Drug Administration [FDA] Tox21 Assay Overview: As cancer cells divide rapidly and during every cell division they need to duplicate their genome by DNA replication. The failure to do so results in the cancer cell death. Based on this concept, many chemotherapeutic agents were developed but have limitations such as low efficacy and severe side effects etc. A new cell based assay was developed to find the compounds that effectively block DNA replication either by directly damaging DNA or by inhibiting other cellular mechanisms. Enhanced Level of Genome Instability Gene 1 (ELG1; human ATAD5) protein levels increase in response to various types of DNA damage. Using a luciferase reporter-gene tagged with ATAD5, a cell-based assay [developed by Kyungjae Myung, NHGRI, NIH] was used to measure the induction of ATAD5 in human embryonic kidney cells (HEK293T). So, increase in luciferase activity can be used to identify the compounds that cause genetic stress.
# Tox21 Assay Protocol Summary: For genotoxicity screening, 2,000 cells in 5 uL/well were dispensed into white, solid-bottom 1536-well plates using a Multidrop Combi (Thermo Scientific) dispenser. Following transfer of 23 nL compound or DMSO vehicle by a pin tool, the plates were incubated 16 hr at 37C and 5% CO2. 5 ul Amplite (AAT Bioquest, Inc.) was then added to each plate and following 30 min incubation at room temperature, luciferase activity was quantified on a ViewLux CCD-based plate reader.
Compound,Potency,activation
C=CCN(CC=C)CC=C,inactive,–
CCCCCCCCS(=O)(=O)O,inactive,–
O=S(=O)(O)c1ccc(Cl)cc1,inactive,–
O=C(O)/C=C(\CC(=O)O)C(=O)O,inactive,–
COC(=O)N/N=C/c1c[n+]([O-])c2ccccc2[n+]1[O-],inactive,–
CCCC[O][Al]([O]CCCC)[O]CCCC,inactive,–
CCCCCCCOC(C)=O,inactive,–
CN1C(CCl)Nc2cc(Cl)c(S(N)(=O)=O)cc2S1(=O)=O (stereo not given),inactive,–
COC(=O)c1ccccc1Cl,inactive,–
C=CCCCCCCCCOC(C)=O,inactive,–
CCOC(=O)c1ccc(N(C)C)cc1,inactive,–
CCCCCCCCCCCCCCCC/C=C/C1CC(=O)OC1=O (stereo not given),inactive,–
CCOC(=O)[C@H](CCc1ccccc1)N[C@H]1CS[C@H](c2cccs2)CN(CC(=O)O)C1=O,inactive,–
CCCCOCCCC,inactive,–
CC(C)OCCO,inactive,–
CNCCc1ccccn1,inactive,–
CN(C)CCc1c[nH]c2ccc(CS(=O)(=O)N3CCCC3)cc12,inactive,–
CCCCCCC(=O)c1ccccc1,inactive,–
Clc1cc(Cl)c(Cl)c(Cl)c1Cl,inactive,–
C=CC(C)(CCC=C(C)C)OC(=O)C(C)C (stereo not given),inactive,–

Compound,Potency,activation
CCCCc1ccc(Cl)cc1,inactive,–
CC(C)(C)C(=O)NCCCC(=O)O,inactive,–
C=CC(=O)OCCOCCOCC,inactive,–
Cc1cc(O)c(Cl)cc1C,inactive,–
CC1(C)CC(N)CC(C)(C)N1,inactive,–
CC(=O)SC[C@@H](C)C(=O)N1CCC[C@H]1C(=O)N[C@@H](Cc1ccccc1)C(=O)O,inactive,–
CC(C)c1cc(C(C)C)cc(C(C)C)c1,inactive,–
c1cc2ccc3ccc4ccc5cccc6c(c1)c2c3c4c56,–,2.87% [at 3.63 µM] (inactive)
Cc1ccc(Br)cc1,inactive,–
CCCc1ccc(O)c(OC)c1,inactive,–
C=C(C)C(=O)OCCOC1CC2CC1C1C=CCC21 (stereo not given),inactive,–
O=C(O)CCC(=O)Nc1ccc(S(=O)(=O)Nc2nccs2)cc1,inactive,–
CC[N+](C)(CC)CC,inactive,–
CCc1ncc(C)[nH]1,inactive,–
CCOC(=O)COc1ccc2c(C)c(CCN(CC)CC)c(=O)oc2c1Cl,inactive,–
CC(CC(=O)Cl)CC(C)(C)C (stereo not given),inactive,–
COC(=O)C(c1ccccc1Cl)N1CCc2sccc2C1 (stereo not given),inactive,–
CCCCC(CC)CCC(CC(C)C)OS(=O)(=O)O (stereo not given),inactive,–
CCO[Si](CC(C)C)(OCC)OCC,inactive,–
CC/C=C\CCOC(=O)c1ccccc1,inactive,–
